# Measurements: PubChem BioAssay (EPA / NIEHS)
# Some structures have more than one record in an assay (separate samples or runs), and their calls can disagree. Calls of active or inactive are those of the source. Rule for the calls: active = hit-call score of the fitted dose curve at least 0.9, where 1 is the maximum; inactive = score below 0.9.
# Target: Hypoxia-inducible factor 1-alpha (Homo sapiens) (UniProt Q16665)
# Assay: ATG_HIF1a_CIS: Attagene CIS-FACTORIAL HepG2 Assay for human Hypoxia Inducible Factor 1 (HIF1A) (AID 2282951)
# Conditions: HepG2 Attagene cis-factorial HIF1a reporter transcription; actives raise or lower the signal
# Experimental: ATG_CIS is a cell-based, multiplexed-readout assay that uses HepG2, a human liver cell line, with measurements taken at 24 hours after chemical dosing in a 24-well plate.ATG_HIF1a_CIS is one of 52 assay component(s) measured or calculated from the ATG_CIS assay. It is designed to make measurements of mRNA induction, a form of inducible reporter, as detected with fluorescence intensity signals by Reverse transcription polymerase chain reaction (RT-PCR) and Capillary electrophoresis technology.Data from the assay component ATG_HIF1a_CIS was analyzed into 1 assay endpoint. This assay endpoint, ATG_HIF1a_CIS, was analyzed with bidirectional fitting relative to DMSO as the negative control and baseline of activity. Using a type of inducible reporter, measures of mRNA for gain or loss-of-signal activity can be used to understand the reporter gene at the transcription factor-level as they relate to the gene HIF1A. Furthermore, this assay endpoint can be referred to as a primary readout, because this assay has produced multiple assay endpoints where this one serves a reporter gene function. To generalize the intended target to other relatable targets, this assay endpoint is annotated to the dna binding intended target family, where the subfamily is basic helix-loop-helix protein.
# Human liver HepG2 cells are transiently transfected with multiple reporter transcription units (MRTUs) in 6-well plates using FuGene 6 reagent (Roche; 3 ml FuGene/1 mg DNA). The MRTU constructs are regulated by a cis-regulating element (promoter). […] A major difference between the CIS and TRANS system is that in CIS activities of endogenous TFs are measured, whereas the TRANS assay evaluates changes in activities of exogenous, chimeric NR-Gal4 proteins. […] At the end of 24 hour incubation, total RNA was isolated using TriZol reagent (Invitrogen). The isolated RNA is then reverse-transcribed using oligo(dT) primer and Mo-MLV reverse transcriptase (Invitrogen) with DNAse I (Ambion) treatment for 30 min. The one-tenth of the produced cDNA was amplified by PCR using Taq DNA polymerase (Invitrogen) and two reporter sequence-specific primers. The PCR products were fluorescently labeled by primer extension with 6-arboxyfluorescein (6-FAM) 5'-labeled reporter sequence-specific primer (2 min at 95 C, 20 s at 68 C and 10 min at 72 C) and these products were digested with 5U of HpaI (New England Biolabs) for 2h at 37 C. The fragments were purified using Qiaquick PCR columns (Qiagen), analyzed on an ABI 3130xL genetic analyzer (Applied Biosystems) with peak positions identified by using a set of X-rhodamine (ROX)-labeled MapMarker1000 molecular weight standards (BioVentures). The raw capillary electrophoresis data was processed using Attagraph software (Attagene).
# Hypoxia-inducible factor 1-alpha (Homo sapiens), sequence (Q16665 whole entry, looked up): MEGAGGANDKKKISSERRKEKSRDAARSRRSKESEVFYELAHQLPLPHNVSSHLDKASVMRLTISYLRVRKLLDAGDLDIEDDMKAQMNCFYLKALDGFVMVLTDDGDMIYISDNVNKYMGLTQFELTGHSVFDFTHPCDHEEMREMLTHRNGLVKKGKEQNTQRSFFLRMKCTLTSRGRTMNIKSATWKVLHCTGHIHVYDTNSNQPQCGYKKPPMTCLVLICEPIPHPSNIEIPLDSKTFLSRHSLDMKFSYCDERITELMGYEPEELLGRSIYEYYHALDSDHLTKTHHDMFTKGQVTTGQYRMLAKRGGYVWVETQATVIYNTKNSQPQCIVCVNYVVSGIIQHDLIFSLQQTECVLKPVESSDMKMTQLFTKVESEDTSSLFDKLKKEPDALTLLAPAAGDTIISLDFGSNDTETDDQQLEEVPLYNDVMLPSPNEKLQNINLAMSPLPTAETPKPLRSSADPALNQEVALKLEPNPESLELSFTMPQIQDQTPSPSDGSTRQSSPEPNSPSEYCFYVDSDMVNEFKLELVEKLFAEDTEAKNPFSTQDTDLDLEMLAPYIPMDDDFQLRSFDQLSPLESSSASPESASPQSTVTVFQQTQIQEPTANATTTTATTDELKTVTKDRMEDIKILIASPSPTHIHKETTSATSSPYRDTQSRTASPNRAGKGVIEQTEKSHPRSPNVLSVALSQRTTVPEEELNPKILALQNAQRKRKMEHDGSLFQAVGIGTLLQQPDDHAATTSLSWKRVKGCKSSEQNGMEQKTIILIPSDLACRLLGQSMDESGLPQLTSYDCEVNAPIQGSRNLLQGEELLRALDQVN
Structure (SMILES),AC50,outcome
CCCc1ccccc1,60.7 µM (active),–
c1ccc2cc3ccccc3cc2c1,–,inactive
OC(O)(C(F)C(O)(O)C(F)(F)F)C(F)(F)F,–,inactive
CCCCCCCCN(C)C,–,inactive
CCCCC(CC)C(=O)OCCOCCOCCOC(=O)C(CC)CCCC (stereo not given),–,inactive
O=C(O)c1ccc2c(c1)nc(C(=O)NC1CCN(C3CC3)CC1)n2Cc1cc(-c2ccc(Cl)s2)on1,–,inactive
COc1cc2c(c(OC)c1OC)-c1ccc(OC)c(=O)cc1[C@@H](NC(C)=O)CC2,0.619 µM (active),–
CCOC(N)=O,–,inactive
OCC(CO)(CO)CO,–,inactive
NC(=O)N(O)[C@@H]1COc2cc(OCc3ccccc3)ccc21,–,inactive
CCOc1ccc2[nH]cc(C(=O)NCc3ccccc3)c(=O)c2n1,–,inactive
CCCCCCCC1CCC(=O)O1 (stereo not given),–,inactive
CCCCCCCCCCCCCCO,–,inactive
OC(CCl)CCl,–,inactive
OCCNCCO,–,inactive
FC(F)(F)COC(OCC(F)(F)F)OCC(F)(F)F,–,inactive
CCn1nc(C)c2c1C(=O)NCC(c1ccc(O)cc1)=N2,–,inactive
Cc1nccn1-c1ccc(Sc2cccc(C3(C(N)=O)CCOCC3)c2)cc1,–,inactive
OC[C@H]1O[C@@](CO)(O[C@H]2O[C@H](CO)[C@@H](O)[C@H](O)[C@H]2O)[C@@H](O)[C@@H]1O,–,inactive
NC(=O)N1c2ccccc2C=Cc2ccccc21,–,inactive

Structure (SMILES),AC50,outcome
C[Si](C)(C)C(F)(F)C(F)(F)C(F)(F)F,–,inactive
CC(C)c1nnc2ccc(-c3ocnc3-c3cc(F)ccc3F)cn12,–,inactive
COS(C)(=O)=O,–,inactive
CCCCCCCCCCCCCCCCOS(=O)(=O)O,–,inactive
CC(C)CC(C)O (stereo not given),–,inactive
c1ccc2c(c1)-c1cccc3c1c-2cc1ccccc13,4.67 µM (active),inactive
O=S1(=O)CCCO1,–,inactive
Cc1cccc(O)c1C,–,inactive
COCc1nnc(-c2ccc[n+]([O-])c2)n1-c1c(Cl)c(Cl)cc2[nH]c(=O)c(=O)[nH]c12,–,inactive
O=S(=O)(O)c1ccc(N=Nc2c(O)ccc3cc(S(=O)(=O)O)ccc23)cc1,–,inactive
CCCC(CCC)C(=O)O,–,inactive
C[C@@H](Oc1ccc(CNC(=O)c2cccnc2Oc2ccc3c(c2)OCO3)c(F)c1)C(=O)O,–,inactive
NC(N)=O,–,inactive
COc1cc(C(C)C)c2c(c1)S(=O)(=O)N(COc1cc(=O)n3cccc(OCCN4CCCCC4)c3n1)C2=O,5.04 µM (active),–
CNC(C)=O,–,inactive
OC(Cn1cncn1)(Cn1cncn1)c1ccc(F)cc1F,–,inactive
CCCCCCCCCC,–,inactive
O=C(O)CO,–,inactive
CCCCOC(=O)c1ccccc1,–,inactive
